# In PMC7862700, “An all-to-all approach to the identification of sequence-specific readers for epigenetic DNA modifications on cytosine”:
# Legend:
# Test in all cases: DAPPL (digital affinity profiling via proximity ligation, sequencing); 10 mM Tris-HCl pH 7.5, 50 mM NaCl, 1 mM DTT, 4% glycerol, room temperature, 30 min; GST-TFs on glutathione beads, 16-mer random dsDNA library, 0.1% formaldehyde crosslink after washing; high values mean tight binding
# [1] = target: T1, FEV (Homo sapiens, UniProt Q99581 1-238); conditions: protein: recombinant; tags: N-terminal GST; dsDNA, one strand shown
# T1 sequence: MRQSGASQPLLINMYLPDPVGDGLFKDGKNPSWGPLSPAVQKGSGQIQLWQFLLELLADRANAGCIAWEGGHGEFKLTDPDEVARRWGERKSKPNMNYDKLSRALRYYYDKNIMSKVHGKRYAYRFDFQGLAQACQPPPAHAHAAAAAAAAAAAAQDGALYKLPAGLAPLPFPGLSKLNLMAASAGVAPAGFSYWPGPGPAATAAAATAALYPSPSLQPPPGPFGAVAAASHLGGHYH
# Summary of the method: (§1)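 Human transcription factors fused to GST were expressed in yeast, captured on glutathione beads, given DNA barcodes and pooled with a GST-only negative control. Pools were incubated with 200 nmole of a 16-mer random double-stranded DNA library in Tris/NaCl/DTT/glycerol buffer at room temperature for 30 min. They were then washed, crosslinked with 0.1% formaldehyde, proximity-ligated (BsaI/T4 ligase, 1 h, 37 °C), PCR-amplified and sequenced on an Illumina NextSeq500. Binding signal is each 6-mer's read frequency for a factor divided by its frequency for the GST control.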
# [2] = target: ETV5 (Homo sapiens, UniProt P41161 1-510); conditions: protein: recombinant; tags: N-terminal GST; dsDNA, one strand shown
# Summary of the method: as §1
# [3] = target: HSF1 (Homo sapiens, UniProt Q00613 1-529); conditions: protein: recombinant; tags: N-terminal GST; chain copies: 3; dsDNA, one strand shown
# Summary of the method: as §1
# [4] = target: T2, SPIC (Homo sapiens, UniProt Q8N5J4 1-248); conditions: protein: recombinant; tags: N-terminal GST; dsDNA, one strand shown
# T2 sequence: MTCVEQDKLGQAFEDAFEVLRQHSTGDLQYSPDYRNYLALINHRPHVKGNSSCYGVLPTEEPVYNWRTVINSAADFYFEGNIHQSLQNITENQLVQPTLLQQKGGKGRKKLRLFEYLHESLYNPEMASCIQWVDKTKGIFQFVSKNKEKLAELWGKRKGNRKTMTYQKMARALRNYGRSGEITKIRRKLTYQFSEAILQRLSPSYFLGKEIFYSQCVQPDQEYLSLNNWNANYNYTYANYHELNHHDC
# Summary of the method: as §1
# [5] = target: ELF4 (Homo sapiens, UniProt Q99607 1-663); conditions: protein: recombinant; tags: N-terminal GST; dsDNA, one strand shown
# Summary of the method: as §1
# [6] = target: T3, ELK4 (Homo sapiens, UniProt P28324-2 1-405); conditions: protein: recombinant; tags: N-terminal GST; dsDNA, one strand shown
# T3 sequence: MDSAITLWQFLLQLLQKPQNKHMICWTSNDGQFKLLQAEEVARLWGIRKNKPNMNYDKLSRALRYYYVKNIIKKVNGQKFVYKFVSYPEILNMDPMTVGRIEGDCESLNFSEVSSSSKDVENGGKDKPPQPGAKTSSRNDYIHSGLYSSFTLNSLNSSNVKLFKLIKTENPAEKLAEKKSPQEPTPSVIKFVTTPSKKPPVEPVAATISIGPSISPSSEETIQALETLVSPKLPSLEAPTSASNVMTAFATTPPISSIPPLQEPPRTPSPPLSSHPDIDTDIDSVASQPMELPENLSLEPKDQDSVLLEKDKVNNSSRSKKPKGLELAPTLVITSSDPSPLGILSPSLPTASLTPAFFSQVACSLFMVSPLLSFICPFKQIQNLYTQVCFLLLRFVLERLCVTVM
# Summary of the method: as §1
# [7] = target: T4, ETV2 (Homo sapiens, UniProt O00321 1-342); conditions: protein: recombinant; tags: N-terminal GST; dsDNA, one strand shown
# T4 sequence: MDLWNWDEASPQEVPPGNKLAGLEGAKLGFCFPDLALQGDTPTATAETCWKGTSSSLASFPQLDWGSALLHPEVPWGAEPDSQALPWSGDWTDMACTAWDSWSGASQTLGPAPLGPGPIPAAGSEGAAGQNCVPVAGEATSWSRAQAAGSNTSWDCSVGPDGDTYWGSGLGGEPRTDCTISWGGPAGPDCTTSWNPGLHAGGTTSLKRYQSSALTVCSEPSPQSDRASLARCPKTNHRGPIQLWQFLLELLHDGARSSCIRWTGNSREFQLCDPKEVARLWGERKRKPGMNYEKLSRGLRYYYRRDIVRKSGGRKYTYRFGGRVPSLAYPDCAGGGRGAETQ
# Summary of the method: as §1
# [8] = target: T5, ELF3 (Homo sapiens, UniProt P78545 1-371); conditions: protein: recombinant; tags: N-terminal GST; dsDNA, one strand shown
# T5 sequence: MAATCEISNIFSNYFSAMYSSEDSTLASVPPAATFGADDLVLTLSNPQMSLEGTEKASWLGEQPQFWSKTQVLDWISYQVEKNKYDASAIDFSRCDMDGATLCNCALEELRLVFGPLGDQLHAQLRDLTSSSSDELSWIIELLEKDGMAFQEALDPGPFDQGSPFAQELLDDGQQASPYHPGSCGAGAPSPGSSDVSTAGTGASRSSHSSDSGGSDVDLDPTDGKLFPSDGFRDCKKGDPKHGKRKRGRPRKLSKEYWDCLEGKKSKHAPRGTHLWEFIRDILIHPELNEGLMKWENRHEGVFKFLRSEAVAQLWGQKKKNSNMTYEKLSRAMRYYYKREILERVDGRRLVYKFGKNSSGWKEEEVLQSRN
# Summary of the method: as §1
# [9] = target: CRX (Homo sapiens, UniProt O43186 1-299); conditions: protein: recombinant; tags: N-terminal GST; dsDNA, one strand shown
# Summary of the method: as §1
# [10] = target: ETV1 (Homo sapiens, UniProt P50549 1-477); conditions: protein: recombinant; tags: N-terminal GST; dsDNA, one strand shown
# Summary of the method: as §1
# [11] = target: T6, ERF (Homo sapiens, UniProt P50548 1-548); conditions: protein: recombinant; tags: N-terminal GST; dsDNA, one strand shown
# T6 sequence: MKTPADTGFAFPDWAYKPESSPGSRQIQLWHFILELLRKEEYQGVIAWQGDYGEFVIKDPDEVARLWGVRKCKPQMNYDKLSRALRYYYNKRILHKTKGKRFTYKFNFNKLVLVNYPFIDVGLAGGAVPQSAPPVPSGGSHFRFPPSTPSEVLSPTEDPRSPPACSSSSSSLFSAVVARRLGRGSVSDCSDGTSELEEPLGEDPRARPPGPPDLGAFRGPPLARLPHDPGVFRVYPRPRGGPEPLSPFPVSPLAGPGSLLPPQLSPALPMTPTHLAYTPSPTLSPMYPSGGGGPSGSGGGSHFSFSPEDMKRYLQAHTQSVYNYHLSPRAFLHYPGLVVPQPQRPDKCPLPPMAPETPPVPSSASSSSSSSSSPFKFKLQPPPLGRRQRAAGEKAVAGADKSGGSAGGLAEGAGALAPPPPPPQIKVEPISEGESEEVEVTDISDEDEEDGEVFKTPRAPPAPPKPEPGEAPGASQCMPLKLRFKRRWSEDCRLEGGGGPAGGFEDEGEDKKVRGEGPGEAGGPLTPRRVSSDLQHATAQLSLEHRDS
# Summary of the method: as §1
# [12] = target: T7, ETV3L (Homo sapiens, UniProt Q6ZN32 1-361); conditions: protein: recombinant; tags: N-terminal GST; dsDNA, one strand shown
# T7 sequence: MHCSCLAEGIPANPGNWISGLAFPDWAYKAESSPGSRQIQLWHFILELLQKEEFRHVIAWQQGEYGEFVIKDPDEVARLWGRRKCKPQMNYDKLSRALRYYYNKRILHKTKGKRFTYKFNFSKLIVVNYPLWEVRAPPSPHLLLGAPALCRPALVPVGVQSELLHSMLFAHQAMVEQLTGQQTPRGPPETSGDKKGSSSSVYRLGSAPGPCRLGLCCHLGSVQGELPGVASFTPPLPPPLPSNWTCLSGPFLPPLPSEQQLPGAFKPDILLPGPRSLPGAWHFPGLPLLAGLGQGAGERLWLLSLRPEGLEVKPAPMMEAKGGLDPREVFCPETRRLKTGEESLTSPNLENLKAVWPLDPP
# Summary of the method: as §1
# [13] = target: T8, ETS2 (Homo sapiens, UniProt P15036 1-469); conditions: protein: recombinant; tags: N-terminal GST; dsDNA, one strand shown
# T8 sequence: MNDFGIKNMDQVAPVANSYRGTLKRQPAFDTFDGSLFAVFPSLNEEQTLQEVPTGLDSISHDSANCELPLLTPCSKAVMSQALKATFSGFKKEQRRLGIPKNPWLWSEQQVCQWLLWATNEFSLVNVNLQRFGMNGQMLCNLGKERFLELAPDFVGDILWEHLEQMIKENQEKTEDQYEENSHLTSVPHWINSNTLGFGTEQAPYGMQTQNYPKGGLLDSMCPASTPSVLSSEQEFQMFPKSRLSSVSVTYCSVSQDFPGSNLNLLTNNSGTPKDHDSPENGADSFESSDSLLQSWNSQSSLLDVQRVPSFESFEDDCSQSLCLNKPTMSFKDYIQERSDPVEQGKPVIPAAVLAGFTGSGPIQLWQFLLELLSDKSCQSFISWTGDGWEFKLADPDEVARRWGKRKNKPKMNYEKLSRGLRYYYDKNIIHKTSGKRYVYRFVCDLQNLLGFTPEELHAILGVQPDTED
# Summary of the method: as §1
# [14] = target: T9, SPDEF (Homo sapiens, UniProt O95238 1-335); conditions: protein: recombinant; tags: N-terminal GST; dsDNA, one strand shown
# T9 sequence: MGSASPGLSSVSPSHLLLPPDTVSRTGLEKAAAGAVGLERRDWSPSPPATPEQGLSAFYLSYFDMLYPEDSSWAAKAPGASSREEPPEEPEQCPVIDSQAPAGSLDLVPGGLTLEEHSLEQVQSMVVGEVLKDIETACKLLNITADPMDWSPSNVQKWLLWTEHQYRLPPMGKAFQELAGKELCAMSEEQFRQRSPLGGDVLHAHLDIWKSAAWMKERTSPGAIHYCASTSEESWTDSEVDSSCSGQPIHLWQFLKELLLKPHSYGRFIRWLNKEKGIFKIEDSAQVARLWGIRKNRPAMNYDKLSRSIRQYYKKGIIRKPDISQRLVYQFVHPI
# Summary of the method: as §1
# [15] = target: T10, ETV7 (Homo sapiens, UniProt Q9Y603 1-341); conditions: protein: recombinant; tags: N-terminal GST; dsDNA, one strand shown
# T10 sequence: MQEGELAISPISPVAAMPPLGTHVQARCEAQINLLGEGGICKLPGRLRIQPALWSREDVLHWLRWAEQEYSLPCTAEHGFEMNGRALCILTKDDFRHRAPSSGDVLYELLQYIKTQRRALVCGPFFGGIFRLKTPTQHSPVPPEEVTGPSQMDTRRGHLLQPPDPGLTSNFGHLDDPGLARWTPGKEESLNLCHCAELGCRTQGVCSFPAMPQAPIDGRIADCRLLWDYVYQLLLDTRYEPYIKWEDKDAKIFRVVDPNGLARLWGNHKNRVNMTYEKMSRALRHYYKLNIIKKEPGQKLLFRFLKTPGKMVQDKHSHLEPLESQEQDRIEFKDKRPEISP
# Summary of the method: as §1
# [16] = target: T11, ELF5 (Homo sapiens, UniProt Q9UKW6-2 1-255); conditions: protein: recombinant; tags: N-terminal GST; dsDNA, one strand shown
# T11 sequence: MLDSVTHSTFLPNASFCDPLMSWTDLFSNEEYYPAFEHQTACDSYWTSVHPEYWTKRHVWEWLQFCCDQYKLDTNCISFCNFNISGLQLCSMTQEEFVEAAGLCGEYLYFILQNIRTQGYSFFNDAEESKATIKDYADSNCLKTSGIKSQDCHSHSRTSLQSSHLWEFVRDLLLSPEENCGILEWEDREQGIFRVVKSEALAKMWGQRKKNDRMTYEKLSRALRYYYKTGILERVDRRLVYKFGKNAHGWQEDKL
# Summary of the method: as §1
# [17] = target: T12, ETV3 (Homo sapiens, UniProt P41162-2 1-143); conditions: protein: recombinant; tags: N-terminal GST; dsDNA, one strand shown
# T12 sequence: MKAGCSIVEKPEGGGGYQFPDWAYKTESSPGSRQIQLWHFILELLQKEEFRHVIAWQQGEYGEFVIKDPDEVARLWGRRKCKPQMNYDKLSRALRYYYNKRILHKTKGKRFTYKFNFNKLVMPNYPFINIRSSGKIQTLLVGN
# Summary of the method: as §1
# [18] = target: ETV6 (Homo sapiens, UniProt P41212 1-452); conditions: protein: recombinant; tags: N-terminal GST; dsDNA, one strand shown
# Summary of the method: as §1
# HSF1, sequence (Q00613 whole entry): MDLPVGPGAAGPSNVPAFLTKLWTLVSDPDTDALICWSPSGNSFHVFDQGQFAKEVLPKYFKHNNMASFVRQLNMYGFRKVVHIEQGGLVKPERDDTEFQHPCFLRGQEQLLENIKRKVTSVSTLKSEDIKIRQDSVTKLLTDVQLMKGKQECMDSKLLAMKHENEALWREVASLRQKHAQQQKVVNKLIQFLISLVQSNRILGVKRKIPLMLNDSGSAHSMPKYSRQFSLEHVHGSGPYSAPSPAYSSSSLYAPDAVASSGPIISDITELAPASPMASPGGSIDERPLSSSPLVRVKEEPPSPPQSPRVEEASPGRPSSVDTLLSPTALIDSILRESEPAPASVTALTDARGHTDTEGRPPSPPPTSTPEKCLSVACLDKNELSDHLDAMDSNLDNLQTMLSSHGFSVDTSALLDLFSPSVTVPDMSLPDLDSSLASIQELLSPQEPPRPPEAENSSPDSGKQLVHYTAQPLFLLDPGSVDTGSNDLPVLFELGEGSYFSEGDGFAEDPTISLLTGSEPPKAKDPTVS
# ETV5, sequence (P41161 whole entry): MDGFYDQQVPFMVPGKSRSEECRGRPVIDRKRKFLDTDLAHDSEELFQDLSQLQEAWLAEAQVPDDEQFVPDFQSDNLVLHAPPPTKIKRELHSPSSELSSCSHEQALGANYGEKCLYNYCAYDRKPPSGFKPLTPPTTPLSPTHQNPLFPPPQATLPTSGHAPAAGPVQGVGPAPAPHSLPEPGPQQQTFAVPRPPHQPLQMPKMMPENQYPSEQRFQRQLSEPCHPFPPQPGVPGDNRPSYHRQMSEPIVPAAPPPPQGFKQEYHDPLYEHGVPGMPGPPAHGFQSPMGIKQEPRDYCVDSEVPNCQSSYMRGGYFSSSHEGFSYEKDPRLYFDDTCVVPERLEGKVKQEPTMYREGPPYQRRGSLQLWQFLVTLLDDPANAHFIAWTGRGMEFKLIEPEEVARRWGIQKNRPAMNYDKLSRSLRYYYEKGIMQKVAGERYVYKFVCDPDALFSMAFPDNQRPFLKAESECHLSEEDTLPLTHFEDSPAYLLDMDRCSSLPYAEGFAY
# CRX, sequence (O43186 whole entry): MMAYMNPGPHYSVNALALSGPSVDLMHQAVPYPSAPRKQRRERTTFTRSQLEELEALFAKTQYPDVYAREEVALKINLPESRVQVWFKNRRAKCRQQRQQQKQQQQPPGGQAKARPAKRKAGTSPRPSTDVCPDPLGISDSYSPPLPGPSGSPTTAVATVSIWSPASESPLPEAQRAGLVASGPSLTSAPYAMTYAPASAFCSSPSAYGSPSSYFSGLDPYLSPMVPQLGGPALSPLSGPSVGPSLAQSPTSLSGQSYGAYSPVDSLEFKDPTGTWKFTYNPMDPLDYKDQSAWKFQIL
# ETV6, sequence (P41212 whole entry): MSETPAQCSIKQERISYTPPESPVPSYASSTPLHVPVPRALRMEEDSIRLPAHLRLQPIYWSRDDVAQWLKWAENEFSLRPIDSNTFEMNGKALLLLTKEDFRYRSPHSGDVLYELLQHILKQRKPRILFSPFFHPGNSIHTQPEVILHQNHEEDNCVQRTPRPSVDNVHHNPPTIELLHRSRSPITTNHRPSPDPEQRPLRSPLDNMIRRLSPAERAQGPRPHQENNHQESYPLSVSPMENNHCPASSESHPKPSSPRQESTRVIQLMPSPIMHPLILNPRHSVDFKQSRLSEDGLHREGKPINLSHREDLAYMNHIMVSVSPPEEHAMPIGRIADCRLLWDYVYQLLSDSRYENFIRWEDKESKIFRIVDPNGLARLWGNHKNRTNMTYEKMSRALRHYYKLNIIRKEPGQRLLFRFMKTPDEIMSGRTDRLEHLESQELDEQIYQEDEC
# ELF4, sequence (Q99607 whole entry): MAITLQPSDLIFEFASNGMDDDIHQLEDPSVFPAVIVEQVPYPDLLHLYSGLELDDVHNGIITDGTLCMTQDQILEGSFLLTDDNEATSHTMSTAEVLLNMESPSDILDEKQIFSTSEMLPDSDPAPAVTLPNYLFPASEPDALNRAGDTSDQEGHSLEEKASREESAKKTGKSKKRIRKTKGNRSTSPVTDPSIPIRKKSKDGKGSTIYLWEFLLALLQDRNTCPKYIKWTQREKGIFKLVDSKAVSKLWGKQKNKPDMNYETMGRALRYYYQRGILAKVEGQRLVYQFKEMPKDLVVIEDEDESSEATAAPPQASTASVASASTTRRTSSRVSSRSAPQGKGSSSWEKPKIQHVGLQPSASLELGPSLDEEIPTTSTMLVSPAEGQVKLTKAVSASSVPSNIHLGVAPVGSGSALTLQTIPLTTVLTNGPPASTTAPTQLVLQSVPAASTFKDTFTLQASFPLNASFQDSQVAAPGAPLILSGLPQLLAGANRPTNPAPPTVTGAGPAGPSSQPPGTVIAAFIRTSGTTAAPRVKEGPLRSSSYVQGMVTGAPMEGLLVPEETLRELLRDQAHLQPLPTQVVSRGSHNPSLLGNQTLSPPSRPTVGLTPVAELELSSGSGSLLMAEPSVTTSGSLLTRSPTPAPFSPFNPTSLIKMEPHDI
# ETV1, sequence (P50549 whole entry): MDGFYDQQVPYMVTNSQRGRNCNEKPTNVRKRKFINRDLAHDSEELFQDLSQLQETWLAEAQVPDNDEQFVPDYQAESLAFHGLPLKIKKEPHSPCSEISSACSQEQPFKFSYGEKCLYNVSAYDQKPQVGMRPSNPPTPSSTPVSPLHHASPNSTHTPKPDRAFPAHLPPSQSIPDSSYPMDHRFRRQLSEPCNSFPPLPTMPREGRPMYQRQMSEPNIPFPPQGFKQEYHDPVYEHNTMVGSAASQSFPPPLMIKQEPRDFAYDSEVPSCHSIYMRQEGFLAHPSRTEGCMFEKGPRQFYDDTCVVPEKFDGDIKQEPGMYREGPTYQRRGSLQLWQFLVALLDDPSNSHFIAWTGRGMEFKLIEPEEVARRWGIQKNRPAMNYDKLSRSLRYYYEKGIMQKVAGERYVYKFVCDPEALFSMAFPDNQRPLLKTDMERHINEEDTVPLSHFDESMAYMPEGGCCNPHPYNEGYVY
sequence,measurement,setting,value
CCAATC,binding signal,[1],"1.11 fold enrichment (6-mer frequency, TF over GST control)"
same,binding signal,[2],"1.16 fold enrichment (6-mer frequency, TF over GST control)"
same,binding signal,[3],"1.13 fold enrichment (6-mer frequency, TF over GST control)"
same,binding signal,[4],"1.24 fold enrichment (6-mer frequency, TF over GST control)"
same,binding signal,[5],"1.19 fold enrichment (6-mer frequency, TF over GST control)"
same,binding signal,[6],"1.18 fold enrichment (6-mer frequency, TF over GST control)"
same,binding signal,[7],"1.16 fold enrichment (6-mer frequency, TF over GST control)"
same,binding signal,[8],"1.11 fold enrichment (6-mer frequency, TF over GST control)"
same,binding signal,[9],"1.33 fold enrichment (6-mer frequency, TF over GST control)"
same,binding signal,[10],"1.13 fold enrichment (6-mer frequency, TF over GST control)"
same,binding signal,[11],"1.03 fold enrichment (6-mer frequency, TF over GST control)"
same,binding signal,[12],"1.19 fold enrichment (6-mer frequency, TF over GST control)"
same,binding signal,[13],"1.19 fold enrichment (6-mer frequency, TF over GST control)"
same,binding signal,[14],"1.16 fold enrichment (6-mer frequency, TF over GST control)"
same,binding signal,[15],"1.23 fold enrichment (6-mer frequency, TF over GST control)"
same,binding signal,[16],"1.16 fold enrichment (6-mer frequency, TF over GST control)"
same,binding signal,[17],"1.15 fold enrichment (6-mer frequency, TF over GST control)"
same,binding signal,[18],"1.15 fold enrichment (6-mer frequency, TF over GST control)"
